Tests used:
Conditions in all cases: treatment time: 24 h
A549-ACTB-RAB5A [1] = assay: lowest phenotypically active concentration; higher = less potent
Method in brief: (§1)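 Live-cell features were measured per well and normalised to solvent control wells after fifteen gene-edited A549, HepG2 and WPMY1 reporter lines had been treated for 24 h at 0.3, 1, 3 or 9 µM in four wells each. A condition was deviating when ≥3 of 4 wells sat beyond the 95th percentile of control Euclidean distances. It was reproducible when the median replicate Pearson correlation exceeded the 95th percentile of non-replicates. Phenotypic activity demanded both.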

A549-GM130-SQSTM1 [2] = assay: as above
Method in brief: as §1

A549-TUBA1B-RELA [3] = assay: as above
Method in brief: as §1

HepG2-ACTB-RAB5A [4] = assay: as above
Method in brief: as §1

WPMY1-CANX-COX4 [5] = assay: as above
Method in brief: as §1

A549-ACTB-RAB5A [6] = assay: phenotypically active (imaging signature differs from DMSO and reproducible) at any of 0.3-9 uM (binary (1 = active, 0 = inactive)); higher = active
Method in brief: as §1

A549-CANX-COX4 = assay: as above
Method in brief: as §1

A549-GM130-SQSTM1 [7] = assay: as above
Method in brief: as §1

A549-TP53BP1-CLTA = assay: as above
Method in brief: as §1

A549-TUBA1B-RELA [8] = assay: as above
Method in brief: as §1

HepG2-ACTB-RAB5A [9] = assay: as above
Method in brief: as §1

HepG2-CANX-COX4 = assay: as above
Method in brief: as §1

HepG2-GM130-SQSTM1 = assay: as above
Method in brief: as §1

HepG2-TP53BP1-CLTA = assay: as above
Method in brief: as §1

HepG2-TUBA1B-RELA = assay: as above
Method in brief: as §1

WPMY1-ACTB-RAB5A = assay: as above
Method in brief: as §1

WPMY1-CANX-COX4 [10] = assay: as above
Method in brief: as §1

WPMY1-GM130-SQSTM1 = assay: as above
Method in brief: as §1

WPMY1-TP53BP1-CLTA = assay: as above
Method in brief: as §1

WPMY1-TUBA1B-RELA = assay: as above
Method in brief: as §1

SMILES	lowest phenotypically active concentration (A549-ACTB-RAB5A [1]) [µM]	lowest phenotypically active concentration (A549-GM130-SQSTM1 [2]) [µM]	lowest phenotypically active concentration (A549-TUBA1B-RELA [3]) [µM]	lowest phenotypically active concentration (HepG2-ACTB-RAB5A [4]) [µM]	lowest phenotypically active concentration (WPMY1-CANX-COX4 [5]) [µM]	phenotypically active (A549-ACTB-RAB5A [6])	phenotypically active (A549-CANX-COX4)	phenotypically active (A549-GM130-SQSTM1 [7])	phenotypically active (A549-TP53BP1-CLTA)	phenotypically active (A549-TUBA1B-RELA [8])	phenotypically active (HepG2-ACTB-RAB5A [9])	phenotypically active (HepG2-CANX-COX4)	phenotypically active (HepG2-GM130-SQSTM1)	phenotypically active (HepG2-TP53BP1-CLTA)	phenotypically active (HepG2-TUBA1B-RELA)	phenotypically active (WPMY1-ACTB-RAB5A)	phenotypically active (WPMY1-CANX-COX4 [10])	phenotypically active (WPMY1-GM130-SQSTM1)	phenotypically active (WPMY1-TP53BP1-CLTA)	phenotypically active (WPMY1-TUBA1B-RELA)
CCCCCCCCCCCCC/C=C/[C@@H](O)[C@H](CO)N(C)C [N,N-Dimethylsphingosine]	3	1	3	3	3	1 (active)	0 (inactive)	1 (active)	0 (inactive)	1 (active)	1 (active)	1 (active)	1 (active)	1 (active)	1 (active)	1 (active)	1 (active)	1 (active)	1 (active)	1 (active)
O=C(NCCN1CCC(n2c(=O)[nH]c3ccccc32)CC1)c1cc2cc(F)ccc2[nH]1	9	9	3	9	9	1 (active)	0 (inactive)	1 (active)	0 (inactive)	1 (active)	1 (active)	1 (active)	1 (active)	1 (active)	1 (active)	1 (active)	1 (active)	1 (active)	1 (active)	1 (active)
CC(CN1c2ccccc2Sc2ccccc21)N(C)C (stereo not given) [promethazine]	9	9	9	9	–	1 (active)	0 (inactive)	1 (active)	0 (inactive)	1 (active)	1 (active)	0 (inactive)	1 (active)	1 (active)	1 (active)	1 (active)	0 (inactive)	1 (active)	1 (active)	1 (active)
CN(C)CCCN1c2ccccc2CCc2ccc(Cl)cc21 [clomipramine]	3	9	9	9	9	1 (active)	0 (inactive)	1 (active)	0 (inactive)	1 (active)	1 (active)	0 (inactive)	0 (inactive)	1 (active)	1 (active)	1 (active)	1 (active)	1 (active)	1 (active)	1 (active)
CCOC(=O)c1c(CSc2ccccc2)n(C)c2cc(Br)c(O)c(CN(C)C)c12 [arbidol]	9	9	9	9	–	1 (active)	0 (inactive)	1 (active)	0 (inactive)	1 (active)	1 (active)	1 (active)	1 (active)	1 (active)	1 (active)	0 (inactive)	0 (inactive)	1 (active)	0 (inactive)	0 (inactive)
CNCCCN1c2ccccc2CCc2ccccc21 [desipramine]	9	3	9	9	–	1 (active)	0 (inactive)	1 (active)	0 (inactive)	1 (active)	1 (active)	0 (inactive)	0 (inactive)	0 (inactive)	1 (active)	1 (active)	0 (inactive)	1 (active)	0 (inactive)	1 (active)
CN(C)CCCN1c2ccccc2Sc2ccc(C(F)(F)F)cc21 [triflupromazine]	3	9	9	9	9	1 (active)	0 (inactive)	1 (active)	0 (inactive)	1 (active)	1 (active)	0 (inactive)	0 (inactive)	0 (inactive)	1 (active)	1 (active)	1 (active)	1 (active)	0 (inactive)	1 (active)
CNCCCC12CCC(c3ccccc31)c1ccccc12 [maprotiline]	3	3	3	9	9	1 (active)	0 (inactive)	1 (active)	0 (inactive)	1 (active)	1 (active)	0 (inactive)	1 (active)	1 (active)	1 (active)	1 (active)	1 (active)	1 (active)	1 (active)	1 (active)
O=C(Nc1nc2cc(C(F)(F)F)cc(NC3CC3)n2n1)c1cccnc1	3	3	9	–	9	1 (active)	0 (inactive)	1 (active)	0 (inactive)	1 (active)	0 (inactive)	1 (active)	0 (inactive)	1 (active)	1 (active)	1 (active)	1 (active)	0 (inactive)	1 (active)	0 (inactive)
COc1cc(NC(=O)c2cccc(-n3cc(NC(=O)Nc4cccc(C)c4)cn3)c2)cc(OC)c1OC	9	3	9	9	–	1 (active)	0 (inactive)	1 (active)	0 (inactive)	1 (active)	1 (active)	0 (inactive)	0 (inactive)	0 (inactive)	0 (inactive)	0 (inactive)	0 (inactive)	1 (active)	0 (inactive)	1 (active)
